The full ranking holds about 33,000 sequences; the median of “E-score (-0.5 to 0.5)” is about -0.041, and the highest 2% start at about 0.37. This excerpt belongs to a sample that is enriched for the highest values.
Each sequence was assayed against T1, Ecm22 (UniProt Q05958) (assay: PBM E-score (8-mer binding enrichment) (E-score (-0.5 to 0.5)); higher = stronger / more preferred TF binding). Conditions: protein concentration: 200 nM; construct: GST-full length.
T1 sequence: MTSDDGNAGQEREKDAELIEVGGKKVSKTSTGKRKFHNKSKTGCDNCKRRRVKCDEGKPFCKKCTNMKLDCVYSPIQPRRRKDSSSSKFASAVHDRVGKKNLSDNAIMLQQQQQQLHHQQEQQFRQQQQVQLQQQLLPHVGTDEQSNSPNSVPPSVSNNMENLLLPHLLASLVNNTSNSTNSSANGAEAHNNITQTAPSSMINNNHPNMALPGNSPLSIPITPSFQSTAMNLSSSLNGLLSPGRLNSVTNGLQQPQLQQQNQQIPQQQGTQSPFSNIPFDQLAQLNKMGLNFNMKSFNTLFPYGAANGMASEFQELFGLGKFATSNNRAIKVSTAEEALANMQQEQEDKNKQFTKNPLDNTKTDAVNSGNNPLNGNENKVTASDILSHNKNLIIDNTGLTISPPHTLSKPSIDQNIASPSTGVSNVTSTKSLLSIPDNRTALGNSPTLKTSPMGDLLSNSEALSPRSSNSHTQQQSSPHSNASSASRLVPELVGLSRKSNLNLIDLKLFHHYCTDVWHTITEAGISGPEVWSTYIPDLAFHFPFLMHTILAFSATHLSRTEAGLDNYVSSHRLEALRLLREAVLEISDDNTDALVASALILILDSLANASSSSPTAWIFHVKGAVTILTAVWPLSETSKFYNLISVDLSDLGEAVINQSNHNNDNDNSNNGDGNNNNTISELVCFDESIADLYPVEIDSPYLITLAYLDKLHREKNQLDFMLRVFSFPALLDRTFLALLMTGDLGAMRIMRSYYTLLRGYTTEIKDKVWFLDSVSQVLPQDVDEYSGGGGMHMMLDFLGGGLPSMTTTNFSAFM
In short: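 Each ungapped eight-base word and its reverse complement, pooled, received an E-score from the Universal PBM Analysis Suite. Underlying scans, normalised with masliner, recorded fluorescent anti-GST bound to GST-tagged yeast transcription factors. These were applied at about 100-200 nM to universal all-10-mer Agilent arrays double-stranded by primer extension.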

| Sequence | PBM E-score |
| --- | --- |
| AAACGGGG | 0.361 |
| GAAATCTC | 0.129 |
| GTACGAAC | 0.475 |
| AGCGTATA | 0.366 |
| CGTCTAAC | -0.0542 |
| CCGTATCG | 0.291 |
| GCAACGAA | 0.406 |
| GTATCGAA | 0.161 |
| GGTACCAC | -0.137 |
| CTCTCGTC | 0.0625 |
| ACTATACA | 0.108 |
| ACGTATAA | 0.412 |
| AACATTCT | -0.0433 |
| GGCGTAAA | 0.159 |
| AGAGGGTA | -0.0925 |
| ATATGGAT | 0.133 |
| CAGGTACA | -0.23 |
| AGTCGTCC | -0.0209 |
| AAAAATGA | -0.0643 |
| ATACGTAT | 0.374 |
| TGGCGTAA | 0.0429 |
| ACTCGGAT | 0.318 |
| CTTCGTTC | 0.47 |
| AGTACGTG | 0.142 |
| CCGCTGAA | -0.00985 |

| Sequence | PBM E-score |
| --- | --- |
| CGTACTGA | 0.32 |
| ATTAACGG | 0.226 |
| CGCTACAA | 0.0321 |
| ATCTACCC | 0.0111 |
| CCGGTACC | -0.103 |
| CAAACGTA | 0.186 |
| ATAACGGC | 0.146 |
| ATGACTTG | -0.136 |
| CGTGTTCA | 0.0358 |
| CCTCGTCA | 0.232 |
| ATTCGTGC | -0.00078 |
| AAACGAAG | 0.457 |
| GACGTCTA | -0.23 |
| ACGAACGT | 0.307 |
| TCAACGAA | 0.187 |
| CCGAGCTC | 0.219 |
| ATCACAAG | -0.0512 |
| AAGCCGAG | 0.0901 |
| AACGTTCG | 0.217 |
| CAAAGCCA | -0.0435 |
| CCGTATAC | 0.456 |
| CCCGTACA | 0.368 |
| ATGTACGG | 0.365 |
| CCAAACGA | 0.437 |
| CCGGACCA | 0.0404 |

| Sequence | PBM E-score |
| --- | --- |
| TCGCATAA | 0.388 |
| CTTAACGA | 0.432 |
| GAAACGCC | 0.0403 |
| AGGATGAG | -0.0765 |
| GGTACTAA | 0.0853 |
| AGTTCCCC | -0.0578 |
| ACCCCGGT | 0.00636 |
| GCGAGGTA | 0.285 |
| TTACGGAA | 0.266 |
| CCACTCGC | 0.184 |
| CCGGTTAA | 0.132 |
| CTGGCGAC | -0.209 |
| GGCGGCAC | 0.0476 |
| CGCAACGA | 0.448 |
| CCCGTATA | 0.471 |
| ACCGACCG | 0.278 |
| CAAATGCC | -0.27 |
| AACGATCC | 0.307 |
| GCGTACTA | 0.152 |
| GATCAGGA | -0.069 |
| AAGCTCGA | 0.0757 |
| TACCGCAA | 0.0649 |
| ATGGGCCC | -0.157 |
| TCCGCCAA | -0.121 |
| CGAACGCA | 0.242 |

| Sequence | PBM E-score |
| --- | --- |
| AAACGATT | 0.42 |
| TCTGGGAA | 0.00899 |
| GCAGGGGC | -0.243 |
| AGCGACTA | 0.161 |
| CAGGAGAC | 0.0295 |
| AAGCTTGT | 0.0175 |
| AACGAACC | 0.408 |
| GACTTCGC | 0.232 |
| CTGCACAA | -0.214 |
| ACCGGACA | -0.108 |
| CGGCGTTA | 0.0563 |
| AACGAGAT | 0.438 |
| ATGTATAC | 0.179 |
| CCACGAAG | 0.0223 |
| CGTTACAA | 0.0964 |
| AGACGGGG | -0.0581 |
| CACGACTA | -0.0786 |
| CACGATAA | 0.00212 |
| ATACGAGA | 0.484 |
| AGCGACCT | 0.0578 |
| ACGAGTTC | 0.319 |
| CGACGGGA | 0.227 |
| CGATGGAA | 0.0222 |
| ACTAAACG | 0.457 |
| CTTGTGTC | -0.0755 |

| Sequence | PBM E-score |
| --- | --- |
| CCACCCGC | -0.0883 |
| ACTTCACC | 0.0335 |
| CCAACGAG | 0.093 |
| AGCATCAG | -0.0729 |
| ATTCGGAC | 0.163 |
| CAAGTATG | -0.112 |
| ACTCACCG | -0.0985 |
| CGTTCCAA | 0.365 |
| CGGCTCAC | -0.0852 |
| CGTACTAG | 0.342 |
| CGAAATCG | 0.111 |
| AAAATACA | -0.0245 |
| GTATCGTA | 0.421 |
| ACGAGGTC | 0.389 |
| AGCAGCCT | -0.102 |
| ACTAAACA | -0.273 |
| CTACGGAA | 0.0649 |
| AGAGGCCA | -0.203 |
| CGTACCAA | 0.444 |
| CTCTCCGC | -0.147 |
| GACGAAGA | 0.0867 |
| ATACAGAG | -0.0254 |
| AGGAACGC | 0.208 |
| GGCTCCTA | -0.159 |
| TACGACGA | 0.469 |

| Sequence | PBM E-score |
| --- | --- |
| ACGAGCTG | 0.411 |
| ACACGGTA | 0.108 |
| CACGACAC | 0.147 |
| GATTCGGA | 0.171 |
| ATCGTACA | 0.465 |
| ACCGACCT | 0.0975 |
| AGTTCCTA | 0.102 |
| AGGCTTAA | -0.168 |
| CTAACGAC | 0.282 |
| CCACTCCG | 0.019 |
| CTTCGGCC | -0.151 |
| ACCCTACG | -0.142 |
| CGCCTTTC | 0.0685 |
| CAAGCCGC | -0.0639 |
| AACGTACC | 0.297 |
| CCGCAACG | 0.377 |
| TACGATGA | 0.438 |
| ACGAGCAT | 0.365 |
| ACGGCGAC | 0.21 |
| CGTGCGCA | -0.0738 |
| GGCAACTA | -0.282 |
| ATCGTTGC | 0.347 |
| GCCTCGTA | 0.481 |
| CCTCGTTA | 0.402 |
| AACGTATC | 0.127 |

| Sequence | PBM E-score |
| --- | --- |
| GCCTCGAA | 0.0731 |
| GACGAGCC | 0.0624 |
| AACGAATA | 0.371 |
| CGCTCGTA | 0.467 |
| AACGTTCA | 0.0914 |
| CCTATAGC | -0.248 |
| AATACGGC | 0.268 |
| ATCGACGA | -0.00044 |
| AGTGTTGA | -0.109 |
| ACCGGATG | 0.0481 |
| ACCGATAT | 0.138 |
| ACGACTCG | 0.39 |
| CCTAAGTA | 0.0729 |
| TGTGTCAA | -0.0896 |
| TCACGTAA | 0.00322 |
| AATGGGGG | -0.268 |
| CAGTTCCA | -0.0209 |
| CGTACCAC | 0.446 |
| GTGGCAAA | -0.187 |
| GGTACCGA | 0.103 |
| TAAACAAA | 0.114 |
| ACGCTCGG | 0.21 |
| GACTTTTA | -0.222 |
| CCTTTTCC | 0.055 |
| CGTATCAA | 0.386 |

| Sequence | PBM E-score |
| --- | --- |
| TTCGAGAA | 0.149 |
| CTACGGTA | 0.0823 |
| CAAGGGTA | -0.0852 |
| ATTACGAC | 0.367 |
| CAGTTTAG | -0.0933 |
| GTTCACCA | 0.0888 |
| CCGTACCA | 0.423 |
| CGTTCGGA | 0.274 |
| TCTTCGAA | 0.108 |
| GCCTTTAA | -0.198 |
| AATTTCTC | 0.0237 |
| ACACGAGA | 0.265 |
| CCCGGCAC | -0.159 |
| CATATACC | -0.0901 |
| AGGACCAA | -0.168 |
| GGGGCTAC | -0.0133 |
| CCGTTCCG | 0.441 |
| TTCGTAAA | 0.456 |
| AAAAACTG | -0.116 |
| ATCTCGTG | 0.193 |
| GTTCGTCA | 0.0919 |
| ATTCGTTA | 0.309 |
| CGCCCGAA | 0.0388 |
| CACGATGG | 0.0647 |
| CGTAATAA | 0.247 |

| Sequence | PBM E-score |
| --- | --- |
| ACGAACGG | 0.392 |
| AGAACAAA | 0.0892 |
| AGGATTAG | -0.0677 |
| CATACGGG | 0.36 |
| CGCGGCTA | 0.0813 |
| AGCCGTAT | 0.315 |
| CGAATACG | 0.362 |
| AATAGTTG | -0.116 |
| ACCCCCGG | -0.189 |
| CTGACGTA | 0.132 |
| GTCGCTAA | 0.289 |
| GTTAACTA | 0.106 |
| AGTACATA | -0.0214 |
| CACGATAG | -0.065 |
| CGTTCCAC | 0.405 |
| CCGAGCGG | 0.202 |
| GGCCGACC | -0.224 |
| AAGGTGTA | -0.0872 |
| TAGTCTAA | -0.04 |

From the supplement of paper PMC3334620
